USP8 block = blocks human USP8 ubiquitin-rhodamine cleavage; P40818; purified USP8, Ub-rhodamine cleavage fluorescence, 30 min; inhibition, % at 20 µM; 47,000 compounds, 4.2% hits
USP10 inh = inhibitors of human USP10 deubiquitinase; purified USP10, Ub-rhodamine fluorescence, 60 min; 47,000 compounds, 1.1% hits; inhibition, % at 20 µM; Q14694
USP30 inh = human USP30 deubiquitinase inhibition; inhibition, % at 25 µM; purified USP30, Ub-rhodamine cleavage fluorescence; 47,000 compounds, 5.3% hits
Target sequence (Q70CQ3 whole entry, looked up): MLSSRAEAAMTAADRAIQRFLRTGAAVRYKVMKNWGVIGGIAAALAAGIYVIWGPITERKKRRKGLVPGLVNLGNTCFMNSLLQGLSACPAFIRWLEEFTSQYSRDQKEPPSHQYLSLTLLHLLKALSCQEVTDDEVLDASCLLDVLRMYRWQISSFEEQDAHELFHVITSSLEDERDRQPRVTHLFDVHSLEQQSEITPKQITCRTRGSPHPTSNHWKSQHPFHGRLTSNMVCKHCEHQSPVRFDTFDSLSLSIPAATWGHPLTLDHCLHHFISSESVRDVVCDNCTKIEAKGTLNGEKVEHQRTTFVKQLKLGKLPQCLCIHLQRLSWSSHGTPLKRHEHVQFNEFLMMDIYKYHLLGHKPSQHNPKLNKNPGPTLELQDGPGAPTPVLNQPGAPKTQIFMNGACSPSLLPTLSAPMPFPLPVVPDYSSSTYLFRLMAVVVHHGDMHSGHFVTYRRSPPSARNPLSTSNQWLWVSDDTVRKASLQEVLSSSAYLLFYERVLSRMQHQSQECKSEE
USP17 inh = human USP17-like deubiquitinase inhibition; A8MUK1; purified USP17, Ub-rhodamine cleavage fluorescence, 3 h; inhibition, % at 50 µM; 47,000 compounds, 6.5% hits
USP28 block = inhibitors of human USP28 deubiquitinase | Q96RU2 | purified USP28, Ub-rhodamine cleavage fluorescence, 30 min | inhibition, % at 25 µM | 47,000 compounds, 3% hits | AID 1645857
* marks the source's active call; other numbers are inactive results; i = inactive; x = no result given. Rows were chosen to be rich in hits. Some 14% of all compounds tested hit in one or more screens of this group. Cut-off read from the data, not from the text of the source: active = inhibition above about 30%; inactive = the rest.

SMILES	USP8 block	USP10 inh	USP30 inh	USP17 inh	USP28 block
CCOc1ccc(C(=O)N2Cc3ccccc3CC2C(N)=O)cc1OC (centres undefined)	2.6	-1.0	4.0	0.0	-4.6
Cc1ccc2c(c1)C(=O)NCC1(CCN(C(=O)Cc3ccccc3F)CC1)O2	-0.2	2.9	-1.2	-13.7	-13.6
CC(C)c1ccc(NC(=O)c2cc3ncc(Br)cn3n2)cc1	61.1*	25.7	-37.5	51.6*	-15.5
O=C(NC1CCC1)c1c2c(-c3ccncc3)ncnc2n2ccccc12	-19.0	-3.9	x	67.8*	x
COc1cc(/C=C\C(=O)Nc2c3c(nn2-c2cccc(C)c2C)CS(=O)(=O)C3)cc(OC)c1OC	-63.1	-5.4	-26.3	-2.1	-5.5
COc1ccc2c(c1)CCc1c-2n[nH]c1C(=O)N1CCN(c2ncccn2)CC1	-29.7	0.3	-1.1	0.1	-2.1
CCc1ccc(NC(=O)C(C)OC(=O)/C=C/c2ccc(S(=O)(=O)Nc3cccc(S(N)(=O)=O)c3)cc2)cc1 (centres undefined)	17.9	32.6*	15.4	33.1*	27.4
Cc1cc(-c2cc3nc4c(c(=O)n3[nH]2)CNCC4)no1	-314.0	2.2	6.1	-23.1	11.2
COc1cc(OC)cc(-c2noc(Cn3c(=O)[nH]c4cc5c(cc4c3=O)OCO5)n2)c1	82.2*	2.7	-34.5	x	-5.6
CC1(C)OC(=O)[C@@]2(C)N[C@]1(C)C[C@@H]2C(=O)Nc1cccc2cccnc12	41.2*	-2.1	-35.4	6.7	-8.3
CCC/C=C\C#CC/C=C\CCCCCCCC(=O)O	-14.9	5.9	-87.4	62.8*	69.1*
CC(C)OC(=O)c1cc2c(ccn2C)n1CC(=O)N(Cc1ccc(Cl)cc1)c1ccccc1	66.6*	-4.5	-47.8	12.3	7.9
O=c1c2ccccc2c(-c2nc(-c3ccncc3)no2)cn1-c1ccccc1	-1.2	-2.8	6.6	72.5*	5.4
Fc1ccc(NCc2nc3ccccc3n2Cc2ccccc2)cc1	19.9	8.8	42.5*	14.3	33.4*
COc1ccc(C(CC(=O)NCc2cccc(OC)c2)n2cccc2)cc1 (centres undefined)	-2.1	-0.5	11.3	37.7*	1.3
COc1cc2c(=O)n(CCC(=O)NCc3ccco3)c(=O)n(CC(=O)Nc3c(C)cccc3C)c2cc1OC	37.8*	-2.8	30.0*	60.7*	64.8*
Cc1nc(-c2cccc(NC(=O)c3ccc(C)c(NC(=O)c4ccco4)c3)c2)cs1	14.8	10.8	28.0	43.0*	22.3
COc1cccc(OC2=C(Cl)C(=O)N(c3cccc(C)c3C)C2=O)c1	-6.8	-5.3	x	-37.2	x
CC1CCN(c2ccc3nnc(CCC(=O)NCc4ccco4)n3n2)CC1	7.9	1.2	12.3	0.4	11.8
Cc1ccc(CN2CC[C@@H]3[C@H]2C(=O)NC[C@H](CCC(=O)N2CCOCC2)N3C)cc1	12.1	-1.0	-13.0	-36.7	8.9
CCCCN(CC)c1ncnc2c1sc1nc(-c3ccco3)c3c(c12)CC(C)(C)OC3	59.3*	10.5	-33.9	53.4*	11.6
Cc1cccc(Cn2cnc3c(nnn3Cc3ccccc3F)c2=O)c1	4.6	4.6	-43.6	22.7	30.1*
COc1c(C)c2c(c(O)c1C/C=C(\C)C(O)CC(=O)O)C(=O)OC2 (centres undefined)	1.2	3.4	38.0*	0.4	12.2
O=S(Cc1cc(N2CCOCC2)nc(-c2ccccc2)n1)c1ccc(Cl)cc1 (centres undefined)	1.5	-1.1	26.3	-2.0	1.9
O=C(Cn1nnnc1-c1ccccc1F)Nc1cccc2cccnc12	15.9	12.4	12.4	17.2	10.0
SMILES	USP8 block	USP10 inh	USP30 inh	USP17 inh	USP28 block
CC(NC(=O)c1ccc(-c2nnc(-c3ccccc3)o2)cc1)c1ccc(S(C)(=O)=O)cc1 (centres undefined)	4.4	4.5	41.5*	70.9*	22.5
Cc1cc(C(=O)COc2ncnc3sccc23)c(C)n1-c1ccc2c(c1)OCO2	7.5	3.8	x	57.3*	x
Cc1ccc(NC(=O)COc2ccccc2/C=C2/NC(=O)N(Cc3ccc(F)cc3)C2=O)cc1	24.2	36.1*	45.2*	29.0	39.3*
c1ccc(-c2cc(NCc3cccnc3)n3nc(-c4cccnc4)nc3n2)cc1	-11.5	-5.0	-12.1	-1.6	-5.8
COc1ccc(C2CCCN2C(C)C(=O)Nc2sccc2C(N)=O)cc1 (centres undefined)	-0.8	-4.9	-171.0	-14.2	-13.3
O=C(NC1CC1)C1c2ccccc2C(=O)N(C2CCCC2)C12CCCCC2 (centres undefined)	-2.3	-3.7	-9.5	-3.4	-8.9
Cc1cccc(NC(=O)N(C)Cc2nc3cc(C(=O)N(C)C)ccc3n2C)c1	17.4	0.9	-7.2	-4.7	0.2
CCN1CCN(c2ccc(NC(=O)COc3cccc(C)c3)cc2)CC1	1.2	-1.8	31.6*	19.1	11.6
CCOc1ccc(NC(=O)CC2N=C(N3CCN(c4ccccc4F)CC3)NC2=O)cc1 (centres undefined)	3.0	4.0	35.0*	12.9	3.1
Cc1sc2ncnc(OCc3ccc([N+](=O)[O-])cc3)c2c1C	-136.0	-3.6	-98.8	-3.8	46.1*
COc1ccc(CNc2ccc(C(=O)OCc3ccccc3F)cc2S(=O)(=O)Nc2cccc(OC)c2)cc1	7.8	32.6*	0.0	-12.3	0.6
O=c1oc2ccccc2c(NCc2ccc3c(c2)OCO3)c1CN1CCCC1	0.0	-2.3	11.8	30.9*	17.2
COc1ccc(C(=O)Nc2cccc(C(=O)OCC(=O)c3ccc(Br)cc3)c2)cc1OC	3.3	8.8	8.2	34.2*	-0.1
CC(C)C[C@H](NC(=O)[C@H](Cc1ccccc1)n1c(=O)[nH]c2ccccc2c1=O)C(=O)N[C@H](Cc1ccccc1)C(=O)O	-37.3	2.2	18.8	9.8	9.0
COc1ccc(CCC(=O)Nc2nnc(C3CC(=O)N(c4ccc(C)cc4)C3)s2)cc1 (centres undefined)	8.6	37.6*	7.5	-0.3	-2.3
O=C(CCCc1ccccc1)Nc1nnc(C2CC(=O)N(c3ccccc3)C2)s1 (centres undefined)	-1.1	8.3	x	41.1*	x
CN1C(=O)C(C)(C)COc2ccc(NS(=O)(=O)c3cc(F)ccc3F)cc21	44.0*	4.0	-41.1	0.8	-8.5
O=C(CN(c1ccccc1)S(=O)(=O)c1ccccc1)Oc1cc(Cl)ccc1Cl	30.2*	5.1	34.2*	20.7	6.2
CCOC(=O)c1csc(-c2ccc(F)cc2F)n1	25.5	0.2	18.0	4.9	42.0*
Clc1ccc2nc(N3CCc4ccccc4C3)sc2c1	28.4	-0.6	10.5	-5.8	16.9
O=C(NCCOc1ccc(-c2ccc(F)cc2)nn1)c1ccccc1Cl	17.8	-1.0	25.3	4.8	9.8
Cc1nn(-c2ccc(F)cc2)c(Cl)c1C(=O)NC1CCCc2ccccc21 (centres undefined)	-7.2	-0.7	-22.5	6.1	0.5
Cc1cc2ncc3c(n2n1)CCN(c1ccc([N+](=O)[O-])cc1)C3	-6.5	-12.1	-237.4	32.6*	-2.9
c1cc(-c2noc([C@@H]3CCCN3CC3CC3)n2)cc(N2CCCC2)n1	0.0	-1.5	-21.1	-1.5	-6.2
